Laboratory results: publication PMC7862700, “An all-to-all approach to the identification of sequence-specific readers for epigenetic DNA modifications on cytosine”

Experiments:
Experiment in all cases: DAPPL (digital affinity profiling via proximity ligation, sequencing); 10 mM Tris-HCl pH 7.5, 50 mM NaCl, 1 mM DTT, 4% glycerol, room temperature, 30 min; GST-TFs on glutathione beads, 16-mer random dsDNA library, 0.1% formaldehyde crosslink after washing; high values mean tight binding
FEV = target: T1, FEV (Homo sapiens, UniProt Q99581 1-238); conditions: protein: recombinant; tags: N-terminal GST; dsDNA, one strand shown
T1 sequence: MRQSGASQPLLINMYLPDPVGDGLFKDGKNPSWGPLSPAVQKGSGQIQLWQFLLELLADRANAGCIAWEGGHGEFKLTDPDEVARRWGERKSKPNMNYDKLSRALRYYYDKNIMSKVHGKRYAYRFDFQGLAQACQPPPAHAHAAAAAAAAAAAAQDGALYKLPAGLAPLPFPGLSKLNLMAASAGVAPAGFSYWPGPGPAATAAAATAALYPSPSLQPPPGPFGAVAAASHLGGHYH
Method in brief: (§1)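 Sequencing on an Illumina NextSeq500 followed washing, crosslinking with 0.1% formaldehyde, proximity ligation (BsaI/T4 ligase, 1 h, 37 °C) and PCR amplification of pools that had been incubated for 30 min at room temperature with 200 nmole of a random double-stranded 16-mer DNA library in Tris/NaCl/DTT/glycerol buffer. Each pool held DNA-barcoded human transcription factors, expressed in yeast as GST fusions and captured on glutathione beads, plus a tag-only sample. Binding signal is a hexamer's read frequency for a factor divided by its frequency in the tag-only sample.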

ETV5 = ETV5 (Homo sapiens, UniProt P41161 1-510); conditions: protein: recombinant; tags: N-terminal GST; dsDNA, one strand shown
Chain of ETV5 (P41161 whole entry): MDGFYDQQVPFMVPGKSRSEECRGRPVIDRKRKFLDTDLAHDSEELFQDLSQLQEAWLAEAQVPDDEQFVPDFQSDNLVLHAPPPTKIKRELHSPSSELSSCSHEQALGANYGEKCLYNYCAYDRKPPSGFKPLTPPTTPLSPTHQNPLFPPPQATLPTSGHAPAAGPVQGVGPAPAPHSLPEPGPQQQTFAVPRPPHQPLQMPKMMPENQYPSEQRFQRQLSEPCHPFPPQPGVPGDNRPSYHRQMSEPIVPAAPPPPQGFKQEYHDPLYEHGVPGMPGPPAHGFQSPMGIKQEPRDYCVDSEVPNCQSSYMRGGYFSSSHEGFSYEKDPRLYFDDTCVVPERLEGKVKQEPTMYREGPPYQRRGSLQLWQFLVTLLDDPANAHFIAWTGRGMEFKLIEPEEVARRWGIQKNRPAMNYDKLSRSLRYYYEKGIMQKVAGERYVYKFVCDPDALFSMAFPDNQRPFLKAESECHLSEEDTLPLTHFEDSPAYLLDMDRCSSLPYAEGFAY
Method in brief: as §1

HSF1 = HSF1 (Homo sapiens, UniProt Q00613 1-529); conditions: protein: recombinant; tags: N-terminal GST; chain copies: 3; dsDNA, one strand shown
Chain of HSF1 (Q00613 whole entry): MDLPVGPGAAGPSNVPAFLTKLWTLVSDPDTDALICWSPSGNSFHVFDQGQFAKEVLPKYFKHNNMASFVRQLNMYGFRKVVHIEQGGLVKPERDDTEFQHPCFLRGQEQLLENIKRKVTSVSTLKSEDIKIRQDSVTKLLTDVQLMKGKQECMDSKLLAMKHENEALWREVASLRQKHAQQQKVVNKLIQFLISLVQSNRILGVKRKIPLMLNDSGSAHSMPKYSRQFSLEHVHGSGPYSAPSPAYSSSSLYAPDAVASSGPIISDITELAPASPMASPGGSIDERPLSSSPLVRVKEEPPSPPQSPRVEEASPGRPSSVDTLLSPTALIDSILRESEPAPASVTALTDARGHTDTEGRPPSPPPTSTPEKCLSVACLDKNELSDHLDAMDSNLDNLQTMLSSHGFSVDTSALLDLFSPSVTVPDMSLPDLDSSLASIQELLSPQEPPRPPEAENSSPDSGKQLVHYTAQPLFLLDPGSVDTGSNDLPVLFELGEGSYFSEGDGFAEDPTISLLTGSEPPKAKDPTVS
Method in brief: as §1

SPIC = target: T2, SPIC (Homo sapiens, UniProt Q8N5J4 1-248); conditions: protein: recombinant; tags: N-terminal GST; dsDNA, one strand shown
T2 sequence: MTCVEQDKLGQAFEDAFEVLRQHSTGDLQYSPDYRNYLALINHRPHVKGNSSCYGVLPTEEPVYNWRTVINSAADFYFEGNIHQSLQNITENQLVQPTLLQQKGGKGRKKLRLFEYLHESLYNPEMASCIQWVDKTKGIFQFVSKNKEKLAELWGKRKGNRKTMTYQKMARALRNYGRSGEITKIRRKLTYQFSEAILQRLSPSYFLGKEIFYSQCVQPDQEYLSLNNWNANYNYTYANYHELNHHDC
Method in brief: as §1

ELF4 = ELF4 (Homo sapiens, UniProt Q99607 1-663); conditions: protein: recombinant; tags: N-terminal GST; dsDNA, one strand shown
Chain of ELF4 (Q99607 whole entry): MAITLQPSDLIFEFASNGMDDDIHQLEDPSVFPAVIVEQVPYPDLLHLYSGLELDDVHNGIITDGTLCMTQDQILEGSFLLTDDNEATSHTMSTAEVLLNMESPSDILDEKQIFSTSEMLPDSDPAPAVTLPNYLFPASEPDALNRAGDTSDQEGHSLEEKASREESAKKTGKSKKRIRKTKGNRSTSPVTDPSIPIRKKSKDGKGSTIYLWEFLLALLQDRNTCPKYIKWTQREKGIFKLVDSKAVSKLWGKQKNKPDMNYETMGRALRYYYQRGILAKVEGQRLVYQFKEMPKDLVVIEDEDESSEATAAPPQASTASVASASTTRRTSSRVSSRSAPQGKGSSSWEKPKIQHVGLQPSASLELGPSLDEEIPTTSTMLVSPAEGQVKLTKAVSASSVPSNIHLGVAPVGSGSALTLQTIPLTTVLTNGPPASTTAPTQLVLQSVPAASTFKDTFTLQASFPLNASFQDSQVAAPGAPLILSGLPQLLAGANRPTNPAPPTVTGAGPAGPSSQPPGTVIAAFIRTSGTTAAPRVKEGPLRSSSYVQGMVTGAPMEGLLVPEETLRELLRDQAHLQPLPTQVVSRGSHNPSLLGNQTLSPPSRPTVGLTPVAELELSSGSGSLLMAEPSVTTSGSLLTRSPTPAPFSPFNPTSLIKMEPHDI
Method in brief: as §1

ELK4 = target: T3, ELK4 (Homo sapiens, UniProt P28324-2 1-405); conditions: protein: recombinant; tags: N-terminal GST; dsDNA, one strand shown
T3 sequence: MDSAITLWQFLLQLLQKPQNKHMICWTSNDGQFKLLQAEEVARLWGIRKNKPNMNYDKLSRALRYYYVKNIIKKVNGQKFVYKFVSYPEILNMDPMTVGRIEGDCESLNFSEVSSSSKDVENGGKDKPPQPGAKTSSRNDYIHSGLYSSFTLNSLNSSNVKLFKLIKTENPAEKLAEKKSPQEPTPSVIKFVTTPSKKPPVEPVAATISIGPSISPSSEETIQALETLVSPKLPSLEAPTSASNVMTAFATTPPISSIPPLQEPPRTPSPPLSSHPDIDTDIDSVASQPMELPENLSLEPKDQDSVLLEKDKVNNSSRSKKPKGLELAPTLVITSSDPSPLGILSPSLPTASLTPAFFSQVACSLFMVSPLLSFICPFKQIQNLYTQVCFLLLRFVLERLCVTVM
Method in brief: as §1

ETV2 = target: T4, ETV2 (Homo sapiens, UniProt O00321 1-342); conditions: protein: recombinant; tags: N-terminal GST; dsDNA, one strand shown
T4 sequence: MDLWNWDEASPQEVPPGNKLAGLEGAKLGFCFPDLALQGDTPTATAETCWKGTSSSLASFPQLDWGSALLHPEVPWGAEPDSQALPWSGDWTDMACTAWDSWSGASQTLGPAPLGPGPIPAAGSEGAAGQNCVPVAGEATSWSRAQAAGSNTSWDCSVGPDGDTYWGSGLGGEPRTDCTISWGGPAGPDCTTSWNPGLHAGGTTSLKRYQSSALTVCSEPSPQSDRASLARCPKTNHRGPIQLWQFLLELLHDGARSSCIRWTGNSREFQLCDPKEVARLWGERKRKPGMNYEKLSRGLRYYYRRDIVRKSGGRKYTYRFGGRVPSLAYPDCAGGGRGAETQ
Method in brief: as §1

ELF3 = target: T5, ELF3 (Homo sapiens, UniProt P78545 1-371); conditions: protein: recombinant; tags: N-terminal GST; dsDNA, one strand shown
T5 sequence: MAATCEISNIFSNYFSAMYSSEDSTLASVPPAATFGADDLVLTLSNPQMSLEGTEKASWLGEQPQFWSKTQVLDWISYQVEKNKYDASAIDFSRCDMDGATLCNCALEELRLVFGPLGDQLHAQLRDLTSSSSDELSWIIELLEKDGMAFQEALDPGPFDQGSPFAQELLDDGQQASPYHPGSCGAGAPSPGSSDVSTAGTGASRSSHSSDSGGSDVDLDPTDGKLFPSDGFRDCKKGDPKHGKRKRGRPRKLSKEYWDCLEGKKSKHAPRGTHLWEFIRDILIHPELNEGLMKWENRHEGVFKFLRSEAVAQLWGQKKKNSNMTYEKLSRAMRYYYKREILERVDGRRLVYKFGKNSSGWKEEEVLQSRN
Method in brief: as §1

CRX = CRX (Homo sapiens, UniProt O43186 1-299); conditions: protein: recombinant; tags: N-terminal GST; dsDNA, one strand shown
Chain of CRX (O43186 whole entry): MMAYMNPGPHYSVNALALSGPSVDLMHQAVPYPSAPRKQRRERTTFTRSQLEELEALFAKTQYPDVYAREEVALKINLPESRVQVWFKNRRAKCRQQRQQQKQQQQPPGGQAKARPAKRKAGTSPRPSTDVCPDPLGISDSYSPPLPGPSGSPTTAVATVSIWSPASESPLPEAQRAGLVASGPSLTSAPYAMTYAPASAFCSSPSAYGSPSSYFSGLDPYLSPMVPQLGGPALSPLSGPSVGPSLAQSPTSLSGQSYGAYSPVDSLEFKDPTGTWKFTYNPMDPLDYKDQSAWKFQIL
Method in brief: as §1

ETV1 = ETV1 (Homo sapiens, UniProt P50549 1-477); conditions: protein: recombinant; tags: N-terminal GST; dsDNA, one strand shown
Chain of ETV1 (P50549 whole entry): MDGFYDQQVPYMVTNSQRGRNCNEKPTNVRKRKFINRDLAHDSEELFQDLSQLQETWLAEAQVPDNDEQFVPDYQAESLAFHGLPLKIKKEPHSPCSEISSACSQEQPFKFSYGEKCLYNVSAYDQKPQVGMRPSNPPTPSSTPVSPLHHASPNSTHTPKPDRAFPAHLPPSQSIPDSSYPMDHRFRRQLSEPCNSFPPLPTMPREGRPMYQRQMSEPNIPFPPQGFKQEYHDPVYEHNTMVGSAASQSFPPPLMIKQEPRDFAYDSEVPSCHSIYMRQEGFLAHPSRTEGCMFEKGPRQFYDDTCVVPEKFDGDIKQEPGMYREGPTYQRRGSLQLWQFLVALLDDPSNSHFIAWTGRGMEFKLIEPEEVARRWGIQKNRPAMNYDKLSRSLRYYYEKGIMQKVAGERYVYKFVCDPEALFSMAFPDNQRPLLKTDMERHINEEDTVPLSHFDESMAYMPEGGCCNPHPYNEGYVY
Method in brief: as §1

ETV3L = target: T6, ETV3L (Homo sapiens, UniProt Q6ZN32 1-361); conditions: protein: recombinant; tags: N-terminal GST; dsDNA, one strand shown
T6 sequence: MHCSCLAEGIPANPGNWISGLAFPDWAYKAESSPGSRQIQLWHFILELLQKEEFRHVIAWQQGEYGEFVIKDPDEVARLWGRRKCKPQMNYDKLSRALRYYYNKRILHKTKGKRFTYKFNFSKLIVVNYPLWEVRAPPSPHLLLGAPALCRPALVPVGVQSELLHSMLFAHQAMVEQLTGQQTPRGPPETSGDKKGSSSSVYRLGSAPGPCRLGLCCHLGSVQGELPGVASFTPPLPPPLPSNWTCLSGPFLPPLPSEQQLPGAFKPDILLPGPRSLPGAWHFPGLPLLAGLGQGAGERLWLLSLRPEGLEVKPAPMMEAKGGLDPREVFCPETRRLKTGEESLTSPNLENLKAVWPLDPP
Method in brief: as §1

ETS2 = target: T7, ETS2 (Homo sapiens, UniProt P15036 1-469); conditions: protein: recombinant; tags: N-terminal GST; dsDNA, one strand shown
T7 sequence: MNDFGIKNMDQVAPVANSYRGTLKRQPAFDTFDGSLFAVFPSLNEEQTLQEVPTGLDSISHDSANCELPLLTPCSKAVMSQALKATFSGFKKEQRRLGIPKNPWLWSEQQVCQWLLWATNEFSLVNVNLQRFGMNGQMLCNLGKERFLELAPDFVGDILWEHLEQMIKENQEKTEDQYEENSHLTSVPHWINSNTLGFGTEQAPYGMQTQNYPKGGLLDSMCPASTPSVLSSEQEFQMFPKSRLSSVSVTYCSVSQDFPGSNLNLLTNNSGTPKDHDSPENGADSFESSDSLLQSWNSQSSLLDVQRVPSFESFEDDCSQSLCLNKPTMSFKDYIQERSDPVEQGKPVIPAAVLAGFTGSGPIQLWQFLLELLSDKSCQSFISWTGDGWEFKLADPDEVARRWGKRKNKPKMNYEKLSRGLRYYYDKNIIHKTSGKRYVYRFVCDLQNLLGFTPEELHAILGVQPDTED
Method in brief: as §1

SPDEF = target: T8, SPDEF (Homo sapiens, UniProt O95238 1-335); conditions: protein: recombinant; tags: N-terminal GST; dsDNA, one strand shown
T8 sequence: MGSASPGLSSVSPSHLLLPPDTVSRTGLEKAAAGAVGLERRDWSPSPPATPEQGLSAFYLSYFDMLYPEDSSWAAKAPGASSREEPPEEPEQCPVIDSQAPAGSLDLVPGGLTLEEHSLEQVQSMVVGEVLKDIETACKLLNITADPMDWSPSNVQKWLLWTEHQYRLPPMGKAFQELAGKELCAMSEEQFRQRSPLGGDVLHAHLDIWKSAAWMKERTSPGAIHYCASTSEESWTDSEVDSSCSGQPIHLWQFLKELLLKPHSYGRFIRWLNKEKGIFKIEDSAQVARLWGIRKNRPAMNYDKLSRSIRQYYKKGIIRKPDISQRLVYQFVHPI
Method in brief: as §1

ETV7 = target: T9, ETV7 (Homo sapiens, UniProt Q9Y603 1-341); conditions: protein: recombinant; tags: N-terminal GST; dsDNA, one strand shown
T9 sequence: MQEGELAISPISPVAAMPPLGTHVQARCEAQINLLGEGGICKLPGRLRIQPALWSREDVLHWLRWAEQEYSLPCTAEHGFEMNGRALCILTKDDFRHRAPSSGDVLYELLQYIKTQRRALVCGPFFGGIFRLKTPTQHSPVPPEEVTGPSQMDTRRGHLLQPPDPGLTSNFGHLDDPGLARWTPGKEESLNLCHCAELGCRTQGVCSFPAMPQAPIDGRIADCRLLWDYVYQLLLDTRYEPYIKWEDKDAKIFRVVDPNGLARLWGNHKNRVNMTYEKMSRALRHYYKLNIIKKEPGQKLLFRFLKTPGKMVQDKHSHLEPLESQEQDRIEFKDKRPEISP
Method in brief: as §1

ELF5 = target: T10, ELF5 (Homo sapiens, UniProt Q9UKW6-2 1-255); conditions: protein: recombinant; tags: N-terminal GST; dsDNA, one strand shown
T10 sequence: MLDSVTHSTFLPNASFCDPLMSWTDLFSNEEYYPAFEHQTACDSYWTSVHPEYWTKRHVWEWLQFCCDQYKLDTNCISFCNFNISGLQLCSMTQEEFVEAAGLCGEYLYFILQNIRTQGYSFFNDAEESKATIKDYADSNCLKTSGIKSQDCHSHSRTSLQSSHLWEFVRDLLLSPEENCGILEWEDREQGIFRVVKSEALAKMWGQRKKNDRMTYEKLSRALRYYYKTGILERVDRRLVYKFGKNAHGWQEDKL
Method in brief: as §1

ETV3 = target: T11, ETV3 (Homo sapiens, UniProt P41162-2 1-143); conditions: protein: recombinant; tags: N-terminal GST; dsDNA, one strand shown
T11 sequence: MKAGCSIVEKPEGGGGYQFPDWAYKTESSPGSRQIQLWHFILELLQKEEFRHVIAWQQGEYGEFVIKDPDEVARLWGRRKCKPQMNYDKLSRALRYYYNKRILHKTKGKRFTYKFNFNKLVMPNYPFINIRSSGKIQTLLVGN
Method in brief: as §1

ETV6 = ETV6 (Homo sapiens, UniProt P41212 1-452); conditions: protein: recombinant; tags: N-terminal GST; dsDNA, one strand shown
Chain of ETV6 (P41212 whole entry): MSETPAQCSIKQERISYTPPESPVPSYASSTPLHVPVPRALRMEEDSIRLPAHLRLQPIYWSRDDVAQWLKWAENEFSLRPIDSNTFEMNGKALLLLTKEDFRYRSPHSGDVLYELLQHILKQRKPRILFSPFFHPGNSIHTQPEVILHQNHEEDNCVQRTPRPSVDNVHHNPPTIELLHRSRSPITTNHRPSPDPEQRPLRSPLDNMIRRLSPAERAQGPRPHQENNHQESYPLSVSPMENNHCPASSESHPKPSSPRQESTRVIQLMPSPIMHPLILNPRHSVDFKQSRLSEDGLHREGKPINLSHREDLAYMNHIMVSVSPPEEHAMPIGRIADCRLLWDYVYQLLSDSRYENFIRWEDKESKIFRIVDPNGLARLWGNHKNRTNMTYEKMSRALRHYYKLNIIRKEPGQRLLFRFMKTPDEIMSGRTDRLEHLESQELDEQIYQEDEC
Method in brief: as §1

## AGTAAT
FEV
  binding signal: 1.05 fold enrichment (6-mer frequency, TF over GST control)
ETV5
  binding signal: 1.12 fold enrichment (6-mer frequency, TF over GST control)
HSF1
  binding signal: 1.3 fold enrichment (6-mer frequency, TF over GST control)
SPIC
  binding signal: 1.12 fold enrichment (6-mer frequency, TF over GST control)
ELF4
  binding signal: 1.1 fold enrichment (6-mer frequency, TF over GST control)
ELK4
  binding signal: 1.08 fold enrichment (6-mer frequency, TF over GST control)
ETV2
  binding signal: 1.24 fold enrichment (6-mer frequency, TF over GST control)
ELF3
  binding signal: 1.08 fold enrichment (6-mer frequency, TF over GST control)
CRX
  binding signal: 1.61 fold enrichment (6-mer frequency, TF over GST control)
ETV1
  binding signal: 1.06 fold enrichment (6-mer frequency, TF over GST control)
ETV3L
  binding signal: 1.07 fold enrichment (6-mer frequency, TF over GST control)
ETS2
  binding signal: 1.15 fold enrichment (6-mer frequency, TF over GST control)
SPDEF
  binding signal: 1.1 fold enrichment (6-mer frequency, TF over GST control)
ETV7
  binding signal: 1.19 fold enrichment (6-mer frequency, TF over GST control)
ELF5
  binding signal: 1.2 fold enrichment (6-mer frequency, TF over GST control)
ETV3
  binding signal: 1.03 fold enrichment (6-mer frequency, TF over GST control)
ETV6
  binding signal: 1.15 fold enrichment (6-mer frequency, TF over GST control)
